# Reference: PubChem BioAssay (EPA / NIEHS)
# Inconclusive results are not listed. More than one record can exist for a structure, and the calls need not agree. Calls of active or inactive are those of the source. The calls were made as follows, unless noted: active = hit-call score of the fitted dose curve at least 0.9, where 1 is the maximum; inactive = score below 0.9.
# Columns and labels:
# [1] = target: Cellular tumor antigen p53 (Homo sapiens) (UniProt P04637); assay: TOX21_p53_BLA_p5_ratio: Tox21 HCT-116 p53 Agonism Beta-lactamase Assay, Ratio, Phase 5 (AID 2283599; active = hit-call score of the fitted dose curve at least 0.9, where 1 is the maximum)
# How it was run: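 Beta-lactamase reporter ratio (blue 460 nm over green 530 nm, 405 nm excitation) after 2 h CCF4-AM loading, in HCT-116 cells exposed 16 h at 37 C to compounds pinned at 217-fold dilution. Increases relative to DMSO baseline scored.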
# [2] = CCTE_Shafer_MEA_acute_spike_number: CCTE's Neural Acute Assay for Total Number of Spikes, Shafer Lab (AID 2284008);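 as to AC50: curve fitted for decrease in spike count so AC50 reflects inhibitors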
# How it was run: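 Primary rat cortical neurons on 16-electrode MEA wells; on DIV 13 or 15, 40-min baseline then 40-min recording with compound (0.03-40 uM) at 37 C. Spikes detected at 8x rms noise; percent change versus baseline, DMSO as negative control.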
# [3] = CCTE_Shafer_MEA_acute_firing_rate_mean: CCTE's Neural Acute Assay for Mean Firing Rate, Shafer Lab (AID 2284009);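 also: analyzed for loss of signal so actives lower firing rate relative to DMSO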
# How it was run: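 Primary rat cortical neurons on 16-electrode MEA wells were exposed on DIV 13 or 15 to compound (0.03-40 uM). Spike counts per recording time, averaged over electrodes, were compared between 40-min baseline and 40-min post-exposure recordings as percent change.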
# [4] = CCTE_Shafer_MEA_acute_burst_number: CCTE's Neural Acute Assay for Single-Electrode Bursts, Shafer Lab (AID 2284013)
# How it was run: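 Primary rat cortical neurons on 16-electrode MEA wells, DIV 13 or 15, exposed to compound (0.03-40 uM; ≥3 wells); 40-min recordings at 37 C before and after treatment. Burst count expressed as percent change from baseline, DMSO as negative control.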
# [5] = CCTE_Shafer_MEA_acute_burst_duration_mean: CCTE's Neural Acute Assay for Mean Burst Duration, Shafer Lab (AID 2284014);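 also: hits are decreases in mean burst duration relative to DMSO controls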
# How it was run: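 Mean burst duration was compared between a 40 min baseline and a 40 min recording in the presence of compound (0.03-40 uM, 37 C), giving percent change per well. Cultures were rat cortical neurons at DIV 13 or 15; wells needed ≥10 active electrodes.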
# [6] = CCTE_Shafer_MEA_acute_per_burst_spike_number_mean: CCTE's Neural Acute Assay for Average Number of Spikes Per Burst, Shafer Lab (AID 2284015);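 also: hits are decreases in mean spikes per burst versus baseline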
# How it was run: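 We recorded spontaneous network firing of rat cortical neurons for 40 min before and 40 min during exposure to compound at 0.03-40 uM, at 37 C. Spikes were detected adaptively at 8x rms noise, and the change in average spikes per burst was fitted against DMSO.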
# [7] = CCTE_Shafer_MEA_acute_cross_correlation_HWHM: CCTE's Neural Acute Assay for Cross Correlation at Half Width at Half Maximum, Shafer Lab (AID 2284026);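 also: percent change per well from pre-dose baseline in spike cross-correlogram half width; hits are a decrease in cross-correlogram half width relative to DMSO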;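 as to outcome: spontaneous network firing of rat primary cortical neurons on multiwell microelectrode arrays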
# How it was run: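 Primary rat cortical neurons on 16-electrode MEA wells; 40-min baseline on DIV 13 or 15, then 40-min recording with compound (0.03-40 uM) at 37 C. HWHM of spike cross-correlogram expressed as percent change from baseline per well, DMSO reference.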
# [8] = CCTE_Mundy_HCI_hNP1_CellTiter: CCTE's Cell Titer-Glo 2 Assay in human neuroprogenitor cells for Viability, Mundy Lab (AID 2284241; active = hit-call score of the fitted dose curve at least 0.9, where 1 is the maximum;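 as to AC50: a hit is a drop in ATP luminescence versus DMSO meaning reduced viability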)
# How it was run: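 Human neural progenitor cells (hNP1, WA09-derived) were plated on poly-L-ornithine/laminin and grown 40 to 44 hours at 37 °C, 5% CO2 before chemical addition. Twenty-four hours later, ATP was measured by CellTiter-Glo luminescence; loss of signal versus DMSO indicates reduced viability.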
# [9] = target: Nucleoli Translocation, AR (gene 367) (UniProt P10275); assay: UPITT_HCI_U2OS_AR_TIF2_Nucleoli_Antagonist: University of Pittsburgh U2OS Androgen Receptor-Transcriptional Intermediary Factor 2 (AR-TIF2) Antagonism High Content Imaging Assay for Nucleoli Translocation (AID 2283997; active = hit-call score of the fitted dose curve at least 0.9, where 1 is the maximum)
# How it was run: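 Antagonism is read as loss of nucleolar AR-RFP signal relative to DHT, imaged in U2OS cells also carrying GFP-TIF2. Compounds screened at 20 uM final, 0.2% DMSO; primary actives retested in triplicate.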
# [10] = target: Ratio of Nucleoli Translocation and Cytoplasm, AR (gene 367) (UniProt P10275); assay: UPITT_HCI_U2OS_AR_TIF2_Nucleoli_Cytoplasm_Ratio_Antagonist: University of Pittsburgh U2OS Androgen Receptor-Transcriptional Intermediary Factor 2 (AR-TIF2) Antagonism High Content Imaging Assay for Ratio of Nucleoli Translocation and Cytoplasm (AID 2283999; active = hit-call score of the fitted dose curve at least 0.9, where 1 is the maximum;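 also: antagonists lower the DHT-driven ratio of nucleolar to cytoplasmic red signal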)
# How it was run: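 High-content imaging of red fluorescence ratio, nucleoli versus cytoplasm, in U2OS expressing AR-RFP and TIF2-GFP, fitted relative to DHT. Compounds tested once at 20 uM final, then 0.195 to 50 uM final in serial dilution.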
# [11] = CCTE_Mundy_HCI_hN2_NOG_NeuriteLength: CCTE's Neurite Outgrowth Assay in human hN2 cells for Neurite Length, Mundy Lab (AID 2284220; active = hit-call score of the fitted dose curve at least 0.9, where 1 is the maximum)
# How it was run: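 Plate hNP1-derived neurons, then add chemical 2 h later as a 1/10 dilution. Stain with anti-βIII-tubulin then Alexa Fluor-488 secondary, and image automatically to measure neurite length.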
# [12] = CCTE_Mundy_HCI_hN2_NOG_NeuronCount: CCTE's Neurite Outgrowth Assay in human hN2 cells for Neuron Count, Mundy Lab (AID 2284221; active = hit-call score of the fitted dose curve at least 0.9, where 1 is the maximum)
# How it was run: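 Read-out is the number of betaIII-tubulin-positive neurons imaged by automated high-content analysis, with DMSO as negative control.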
# Chain of Nucleoli Translocation, AR (gene 367) (P10275 whole entry, looked up): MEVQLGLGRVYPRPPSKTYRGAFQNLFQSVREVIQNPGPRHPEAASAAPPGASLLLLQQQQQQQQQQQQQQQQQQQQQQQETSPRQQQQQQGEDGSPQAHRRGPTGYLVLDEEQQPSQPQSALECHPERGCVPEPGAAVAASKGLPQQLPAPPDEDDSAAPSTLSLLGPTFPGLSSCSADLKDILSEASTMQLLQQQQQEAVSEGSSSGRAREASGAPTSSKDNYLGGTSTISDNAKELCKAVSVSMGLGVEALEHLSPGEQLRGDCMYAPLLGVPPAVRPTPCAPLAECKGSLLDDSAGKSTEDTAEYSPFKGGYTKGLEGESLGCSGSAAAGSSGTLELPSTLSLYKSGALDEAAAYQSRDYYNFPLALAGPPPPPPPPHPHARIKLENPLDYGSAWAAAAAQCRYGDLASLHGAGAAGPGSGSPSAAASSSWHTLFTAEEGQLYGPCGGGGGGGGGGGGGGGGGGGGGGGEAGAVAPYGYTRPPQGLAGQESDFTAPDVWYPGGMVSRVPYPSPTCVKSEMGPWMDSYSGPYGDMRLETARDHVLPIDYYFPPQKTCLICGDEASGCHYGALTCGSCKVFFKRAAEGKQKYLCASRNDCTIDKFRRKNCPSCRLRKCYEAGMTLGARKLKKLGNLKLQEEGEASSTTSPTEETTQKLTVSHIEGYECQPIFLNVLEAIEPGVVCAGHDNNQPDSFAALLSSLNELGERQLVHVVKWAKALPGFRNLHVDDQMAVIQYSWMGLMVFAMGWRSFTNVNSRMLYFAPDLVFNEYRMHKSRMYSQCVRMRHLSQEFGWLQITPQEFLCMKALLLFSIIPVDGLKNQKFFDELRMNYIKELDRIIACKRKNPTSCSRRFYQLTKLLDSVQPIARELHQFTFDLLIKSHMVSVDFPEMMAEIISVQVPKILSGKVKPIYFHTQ
# Chain of Ratio of Nucleoli Translocation and Cytoplasm, AR (gene 367) (P10275 whole entry, looked up): as above
# Chain of Cellular tumor antigen p53 (Homo sapiens) (P04637 whole entry, looked up): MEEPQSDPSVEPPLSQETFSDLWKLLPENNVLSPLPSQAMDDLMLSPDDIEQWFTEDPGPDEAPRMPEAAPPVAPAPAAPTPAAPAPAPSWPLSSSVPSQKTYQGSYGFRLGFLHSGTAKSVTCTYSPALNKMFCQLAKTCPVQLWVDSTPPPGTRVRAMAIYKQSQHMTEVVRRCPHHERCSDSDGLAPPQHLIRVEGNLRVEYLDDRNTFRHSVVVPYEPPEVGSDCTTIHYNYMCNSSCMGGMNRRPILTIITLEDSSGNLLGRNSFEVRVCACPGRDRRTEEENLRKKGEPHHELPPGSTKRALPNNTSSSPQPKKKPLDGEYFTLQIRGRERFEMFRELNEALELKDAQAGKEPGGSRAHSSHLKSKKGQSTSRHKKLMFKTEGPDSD
smiles,measurement,setting,value
COc1ccc2[nH]cc(CCN(C(C)C)C(C)C)c2c1,outcome,[1],inactive
C#CCN(C)[C@H](C)Cc1ccccc1,outcome,[2],inactive
same,outcome,[3],inactive
same,outcome,[4],inactive
same,AC50,[5],8.86 µM (active)
same,outcome,[6],inactive
same,outcome,[7],inactive
same,outcome,[8],inactive
C[n+]1ccc(-c2cc[n+](C)cc2)cc1,outcome,[9],inactive
same,outcome,[10],inactive
same,outcome,[11],inactive
same,AC50,[12],50 µM (active)
same,outcome,[8],inactive
CC(=O)[O-].CC(=O)[O-].O.O.O.[Pb+2],AC50,[11],2.07 µM (active)
same,AC50,[12],12 µM (active)
O=C(O)CNCP(=O)(O)O,outcome,[2],inactive
same,outcome,[3],inactive
same,outcome,[4],inactive
same,outcome,[5],inactive
same,outcome,[6],inactive
same,outcome,[7],inactive
same,outcome,[11],inactive
COP(=S)(OC)SCC(=O)N(C)C=O,outcome,[9],inactive
same,outcome,[10],inactive
CCCCC(CC)COC(=O)c1cc(Br)c(Br)c(Br)c1Br (configuration not stated),outcome,[9],inactive
same,outcome,[10],inactive
ClC1=C(Cl)[C@]2(Cl)[C@H]3[C@H]([C@H](Cl)C(Cl)[C@@H]3Cl)[C@@]1(Cl)C2(Cl)Cl (some centres not stated),outcome,[9],inactive
same,outcome,[10],inactive
CP(=O)(O)CC[C@H](N)C(=O)O,outcome,[2],inactive
same,outcome,[3],inactive
same,outcome,[4],inactive
same,outcome,[5],inactive
same,outcome,[6],inactive
same,AC50,[7],36.5 µM (active)
same,outcome,[7],inactive
C[C@H](N)Cc1ccccc1,outcome,[12],inactive
same,outcome,[8],inactive
CP(=O)(O)CCC(N)C(=O)O (configuration not stated),outcome,[2],inactive
same,outcome,[3],inactive
same,outcome,[4],inactive
same,AC50,[5],35 µM (active)
same,AC50,[6],50 µM (active)
same,outcome,[7],inactive
CC1(C)[C@@H](C=C(Cl)Cl)[C@@H]1C(=O)O[C@@H](C#N)c1ccc(F)c(Oc2ccccc2)c1,AC50,[2],2.96 µM (active)
same,AC50,[3],2.97 µM (active)
same,outcome,[4],inactive
same,outcome,[5],inactive
same,AC50,[6],0.842 µM (active)
same,outcome,[7],inactive
same,outcome,[8],inactive
O=S1OC[C@@H]2[C@H](CO1)[C@]1(Cl)C(Cl)=C(Cl)[C@]2(Cl)C1(Cl)Cl (some centres not stated),outcome,[9],inactive
same,outcome,[10],inactive
Cn1nc(C(F)(F)F)c(CS(=O)(=O)C2=NOC(C)(C)C2)c1OC(F)F,outcome,[8],inactive
Clc1c(Cl)c(Cl)c2c(c1Cl)Oc1c(Cl)c(Cl)c(Cl)c(Cl)c1O2,outcome,[10],inactive
CC1(C)C(C=C(Cl)Cl)C1C(=O)O[C@H](C#N)c1cccc(Oc2ccccc2)c1 (some centres not stated),outcome,[8],inactive
O=c1[nH]c2c(c(=O)n1C1CCCCC1)CCC2,outcome,[9],inactive
C=CCN1CC[C@]23c4c5ccc(O)c4O[C@H]2C(=O)CC[C@@]3(O)[C@H]1C5,outcome,[11],inactive
same,outcome,[8],inactive
CCOP(=O)(OCC)SCSC(C)(C)C,outcome,[8],inactive
O.O.O.O.O.[Cd+2].[Cd+2].[Cl-].[Cl-].[Cl-].[Cl-],AC50,[11],31.6 µM (active)
same,AC50,[12],14.1 µM (active)
[CH3][Sn]([CH3])[CH3],outcome,[12],inactive
CCOP(=S)(OCC)SCS(=O)C(C)(C)C (configuration not stated),outcome,[8],inactive
O=[As]O,AC50,[11],5.09 µM (active)
same,AC50,[12],4.47 µM (active)
same,AC50,[8],6.1 µM (active)
CC1(C)[C@H](C=C(Cl)Cl)[C@H]1C(=O)OCc1c(F)c(F)cc(F)c1F,AC50,[8],23.2 µM (active)
